About 7,900 targets were measured; listed, in parts, are those with a hit and a random draw of the rest. About 0.6% of all pairs of compound and target were hits. A number with no mark means an inactive call.
Tests used:
Assay in all cases: log2 fold change, soluble protein after heating vs DMSO (PISA); higher = thermal stabilisation; K562 cells, 10 uM, 30 min; active = over 0.2 and 3.5 SD of the protein, either way, in both replicates (recomputed)
[1] = biological target: ZER1 (UniProt Q7Z7L7)
Procedure, shortened: (§1)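 K562 cells (2×10^6 cells/mL) were treated with 10 μM compound for 30 min, and aliquots were heated for 3 min over 48°C-58°C. Pooled aliquots were extracted in PBS with 0.5% NP-40 at 4°C, and the supernatant after 21,000xg for 90 min was measured by TMTpro 16plex LC-MS/MS with channel sums equalised. Reported thermal stability, relative to control samples and from duplicates, is a log2 fold change.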

[2] = biological target: ZFAND5 (UniProt O76080)
Sequence of ZFAND5 (O76080 whole entry, looked up): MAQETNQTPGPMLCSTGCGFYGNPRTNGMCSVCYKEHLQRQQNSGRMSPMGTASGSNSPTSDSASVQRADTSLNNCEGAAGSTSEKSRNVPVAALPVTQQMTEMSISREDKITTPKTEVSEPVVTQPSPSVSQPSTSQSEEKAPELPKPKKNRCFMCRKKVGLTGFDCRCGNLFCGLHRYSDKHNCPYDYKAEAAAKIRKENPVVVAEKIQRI
Procedure, shortened: as §1

[3] = biological target: ZFAND6 (UniProt Q6FIF0)
Sequence of ZFAND6 (Q6FIF0 whole entry, looked up): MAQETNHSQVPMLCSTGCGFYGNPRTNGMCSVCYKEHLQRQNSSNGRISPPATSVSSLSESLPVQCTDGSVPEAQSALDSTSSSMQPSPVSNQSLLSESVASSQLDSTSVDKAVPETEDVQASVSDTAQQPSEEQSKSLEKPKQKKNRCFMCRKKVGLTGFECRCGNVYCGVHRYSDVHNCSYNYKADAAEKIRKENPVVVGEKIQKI
Procedure, shortened: as §1

[4] = biological target: ZFP91 (UniProt Q96JP5)
Procedure, shortened: as §1

[5] = biological target: ZFPL1 (UniProt O95159)
Sequence of ZFPL1 (O95159 whole entry, looked up): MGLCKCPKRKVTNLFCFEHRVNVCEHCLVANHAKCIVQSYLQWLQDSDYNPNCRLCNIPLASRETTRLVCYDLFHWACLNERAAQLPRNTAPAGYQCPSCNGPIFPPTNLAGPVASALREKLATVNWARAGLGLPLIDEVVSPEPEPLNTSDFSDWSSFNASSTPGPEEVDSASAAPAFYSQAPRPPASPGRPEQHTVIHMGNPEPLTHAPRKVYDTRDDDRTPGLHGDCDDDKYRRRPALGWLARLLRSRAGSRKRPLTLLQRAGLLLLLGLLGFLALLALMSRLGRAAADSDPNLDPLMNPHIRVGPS
Procedure, shortened: as §1

[6] = biological target: ZMAT2 (UniProt Q96NC0)
Sequence of ZMAT2 (Q96NC0 whole entry, looked up): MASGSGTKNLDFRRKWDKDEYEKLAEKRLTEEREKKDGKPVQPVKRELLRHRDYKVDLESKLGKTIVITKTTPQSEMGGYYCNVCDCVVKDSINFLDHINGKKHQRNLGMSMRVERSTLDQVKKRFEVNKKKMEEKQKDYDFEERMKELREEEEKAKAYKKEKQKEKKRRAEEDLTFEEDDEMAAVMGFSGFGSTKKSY
Procedure, shortened: as §1

[7] = biological target: ZMYM1 (UniProt Q5SVZ6)
Sequence of ZMYM1 (Q5SVZ6 whole entry, looked up): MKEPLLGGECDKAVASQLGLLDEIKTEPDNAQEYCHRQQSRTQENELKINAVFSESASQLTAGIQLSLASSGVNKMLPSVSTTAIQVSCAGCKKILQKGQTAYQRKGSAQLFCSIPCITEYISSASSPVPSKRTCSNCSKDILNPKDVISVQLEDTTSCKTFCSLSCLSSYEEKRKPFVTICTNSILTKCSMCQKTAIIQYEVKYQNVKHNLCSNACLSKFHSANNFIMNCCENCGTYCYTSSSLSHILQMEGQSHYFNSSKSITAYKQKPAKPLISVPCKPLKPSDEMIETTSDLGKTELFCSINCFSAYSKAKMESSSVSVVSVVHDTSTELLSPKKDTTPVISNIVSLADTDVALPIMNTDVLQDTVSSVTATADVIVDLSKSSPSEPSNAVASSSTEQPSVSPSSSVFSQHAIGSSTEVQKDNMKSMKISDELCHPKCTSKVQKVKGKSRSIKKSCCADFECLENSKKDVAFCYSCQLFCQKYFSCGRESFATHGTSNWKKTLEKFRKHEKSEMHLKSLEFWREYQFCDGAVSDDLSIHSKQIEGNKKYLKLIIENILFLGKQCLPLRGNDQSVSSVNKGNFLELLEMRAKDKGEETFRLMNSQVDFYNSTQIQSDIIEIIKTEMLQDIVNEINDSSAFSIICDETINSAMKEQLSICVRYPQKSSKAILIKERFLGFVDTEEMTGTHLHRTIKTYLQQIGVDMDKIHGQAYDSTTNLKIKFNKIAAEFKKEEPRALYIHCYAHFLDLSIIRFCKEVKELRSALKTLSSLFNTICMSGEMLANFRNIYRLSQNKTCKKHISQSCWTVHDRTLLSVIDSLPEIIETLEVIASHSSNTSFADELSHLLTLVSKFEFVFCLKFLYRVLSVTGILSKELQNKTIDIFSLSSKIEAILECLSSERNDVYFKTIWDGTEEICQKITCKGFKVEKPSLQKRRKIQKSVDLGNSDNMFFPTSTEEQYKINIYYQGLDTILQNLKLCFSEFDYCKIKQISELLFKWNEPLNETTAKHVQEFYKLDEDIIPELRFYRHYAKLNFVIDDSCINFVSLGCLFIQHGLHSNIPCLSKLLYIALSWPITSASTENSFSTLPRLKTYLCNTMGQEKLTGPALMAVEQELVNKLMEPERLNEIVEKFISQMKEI
Procedure, shortened: as §1

[8] = biological target: ZMYM3 (UniProt Q14202)
Procedure, shortened: as §1

[9] = biological target: ZNF143 (UniProt P52747)
Sequence of ZNF143 (P52747 whole entry, looked up): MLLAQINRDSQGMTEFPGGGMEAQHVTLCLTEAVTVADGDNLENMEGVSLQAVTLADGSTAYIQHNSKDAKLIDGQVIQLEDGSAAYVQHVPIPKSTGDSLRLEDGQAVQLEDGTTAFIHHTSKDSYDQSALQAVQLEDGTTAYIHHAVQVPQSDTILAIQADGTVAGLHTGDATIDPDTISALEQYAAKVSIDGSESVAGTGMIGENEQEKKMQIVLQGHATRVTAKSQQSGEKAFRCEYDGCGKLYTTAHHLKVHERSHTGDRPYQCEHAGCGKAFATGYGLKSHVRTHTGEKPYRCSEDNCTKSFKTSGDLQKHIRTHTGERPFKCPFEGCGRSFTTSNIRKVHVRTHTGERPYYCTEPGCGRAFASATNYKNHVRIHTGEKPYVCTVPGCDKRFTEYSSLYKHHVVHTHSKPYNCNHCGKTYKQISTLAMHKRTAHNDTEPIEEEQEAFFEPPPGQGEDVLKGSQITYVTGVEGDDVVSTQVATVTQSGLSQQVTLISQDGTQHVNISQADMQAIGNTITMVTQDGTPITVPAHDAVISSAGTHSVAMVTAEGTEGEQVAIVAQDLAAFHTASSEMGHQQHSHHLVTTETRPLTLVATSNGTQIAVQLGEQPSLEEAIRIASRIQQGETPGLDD
Procedure, shortened: as §1

[10] = biological target: ZEB2 (UniProt O60315)
Sequence of ZEB2 (O60315 whole entry, looked up): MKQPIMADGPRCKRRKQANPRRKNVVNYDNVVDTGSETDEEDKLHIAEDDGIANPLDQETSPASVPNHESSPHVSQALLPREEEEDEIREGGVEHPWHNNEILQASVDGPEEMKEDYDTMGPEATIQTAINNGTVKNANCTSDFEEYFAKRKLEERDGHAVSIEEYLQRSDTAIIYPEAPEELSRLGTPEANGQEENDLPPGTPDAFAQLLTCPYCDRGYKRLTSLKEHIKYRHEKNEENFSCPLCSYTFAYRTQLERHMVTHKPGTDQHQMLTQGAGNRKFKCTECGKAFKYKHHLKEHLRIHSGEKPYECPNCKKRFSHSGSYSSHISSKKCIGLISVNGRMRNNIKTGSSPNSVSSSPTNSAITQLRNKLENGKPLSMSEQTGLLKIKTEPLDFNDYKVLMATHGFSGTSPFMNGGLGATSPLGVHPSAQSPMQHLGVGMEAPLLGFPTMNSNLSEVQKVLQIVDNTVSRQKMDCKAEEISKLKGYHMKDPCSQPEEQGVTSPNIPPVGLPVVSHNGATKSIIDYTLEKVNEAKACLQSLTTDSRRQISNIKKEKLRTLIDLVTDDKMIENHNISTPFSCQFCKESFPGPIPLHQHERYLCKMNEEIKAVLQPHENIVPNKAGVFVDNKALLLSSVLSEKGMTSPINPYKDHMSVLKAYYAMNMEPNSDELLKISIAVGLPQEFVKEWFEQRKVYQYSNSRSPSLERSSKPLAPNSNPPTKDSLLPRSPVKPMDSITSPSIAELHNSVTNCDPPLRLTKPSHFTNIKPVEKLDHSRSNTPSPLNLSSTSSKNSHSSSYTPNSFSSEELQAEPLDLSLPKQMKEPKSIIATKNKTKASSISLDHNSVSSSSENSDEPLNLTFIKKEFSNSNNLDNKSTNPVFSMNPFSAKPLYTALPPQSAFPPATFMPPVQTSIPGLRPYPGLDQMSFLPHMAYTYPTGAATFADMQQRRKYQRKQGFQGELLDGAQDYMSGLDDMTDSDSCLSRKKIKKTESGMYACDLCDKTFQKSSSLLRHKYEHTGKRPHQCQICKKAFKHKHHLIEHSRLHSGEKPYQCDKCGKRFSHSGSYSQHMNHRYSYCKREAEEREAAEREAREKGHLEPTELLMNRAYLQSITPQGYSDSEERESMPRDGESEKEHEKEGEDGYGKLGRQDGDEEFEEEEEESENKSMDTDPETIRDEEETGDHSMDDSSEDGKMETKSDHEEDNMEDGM
Procedure, shortened: as §1

Sequence of ZER1 (Q7Z7L7 whole entry, looked up): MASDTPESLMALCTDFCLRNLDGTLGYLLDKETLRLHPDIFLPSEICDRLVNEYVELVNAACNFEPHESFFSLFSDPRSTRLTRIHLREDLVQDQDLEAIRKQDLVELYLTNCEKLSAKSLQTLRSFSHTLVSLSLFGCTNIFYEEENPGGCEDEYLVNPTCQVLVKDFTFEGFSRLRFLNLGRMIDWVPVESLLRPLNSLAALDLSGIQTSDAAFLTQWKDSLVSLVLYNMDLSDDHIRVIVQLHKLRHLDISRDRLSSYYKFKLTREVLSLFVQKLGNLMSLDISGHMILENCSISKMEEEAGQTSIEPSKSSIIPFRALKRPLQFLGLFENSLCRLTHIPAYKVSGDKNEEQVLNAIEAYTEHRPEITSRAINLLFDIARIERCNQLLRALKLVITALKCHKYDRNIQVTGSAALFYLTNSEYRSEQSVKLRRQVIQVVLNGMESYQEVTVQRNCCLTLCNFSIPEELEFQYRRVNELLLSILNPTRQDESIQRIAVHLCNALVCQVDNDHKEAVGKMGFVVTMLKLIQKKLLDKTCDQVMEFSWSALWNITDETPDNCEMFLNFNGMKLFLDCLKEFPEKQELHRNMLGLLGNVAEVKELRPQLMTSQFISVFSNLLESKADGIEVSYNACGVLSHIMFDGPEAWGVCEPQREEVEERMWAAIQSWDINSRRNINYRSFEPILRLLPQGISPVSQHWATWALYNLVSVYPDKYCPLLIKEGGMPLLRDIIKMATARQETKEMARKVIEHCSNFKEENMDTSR

SMILES	log2 fold change [1]	log2 fold change [2]	log2 fold change [3]	log2 fold change [4]	log2 fold change [5]	log2 fold change [6]	log2 fold change [7]	log2 fold change [8]	log2 fold change [9]	log2 fold change [10]
O=C(CCCCCCC(=O)Nc1ccccc1)NO [vorinostat]	0.055	-0.047	0.04	0.013	-0.053	-0.019	-0.02	0.073	0.037	
CCn1cc(-c2ccnc3[nH]c(-c4cccc(CN(C)C)c4)cc23)c(-c2ccc(NC(=O)N(C)C)cc2)n1	-0.16	-0.017	-0.009	0.07	0.032	0.022	0.141	0.018	-0.102	
Cc1cccc(CC(=O)N2CCc3c2ccc(-c2cn(C)c4ncnc(N)c24)c3F)n1	0.369	-0.032	-0.014	-0.037	-0.041	-0.037	-0.036	-0.121	0.027	
CC[C@@H]1C(=O)N(C)c2cnc(Nc3ccc(C(=O)NC4CCN(C)CC4)cc3OC)nc2N1C1CCCC1	-0.032	0.052	0.058	0.104	-0.027	0.017	0.202	0.015	-0.018	
CN1CCC(CNc2ccc3ncc(-c4cccc(OC(F)(F)F)c4)n3n2)CC1	-0.172	-0.068	-0.037	0.171	-0.085	0.008	0.086	0.035	-0.109	
O=C1NC(=NCc2cccs2)S/C1=C\c1ccc2ncccc2c1	-0.016	-0.015	0.077	-0.007	0.01	-0.063	0.113	0	-0.028	
CS(=O)(=O)N1CCN(Cc2cc3nc(-c4cccc5[nH]ncc45)nc(N4CCOCC4)c3s2)CC1 [pictilisib]	0.085	0.007	0.063	-0.07	0.173	0.01	-0.018	-0.022	-0.06	
COc1cc(C(=O)O)ccc1NC(=O)[C@@H]1N[C@@H](CC(C)(C)C)[C@](C#N)(c2ccc(Cl)cc2F)[C@H]1c1cccc(Cl)c1F [idasanutlin]	-0.188	0.079	-0.096	0.029	-0.026	0.061	0.085	0	0.07	
O=C1c2ccccc2-c2n[nH]c3cccc1c23	-0.009	-0.055	-0.055	-0.004	-0.055	0.018	0.001	-0.093	-0.077	
CN1CCN(CCOc2cc(OC3CCOCC3)c3c(Nc4c(Cl)ccc5c4OCO5)ncnc3c2)CC1 [saracatinib]	0.013	0.08	-0.035	0.036	0.016	0.026	-0.024	0.098	0.094	0.008
O=C(O)c1ccc2c(c1)nc(Nc1cccc(Cl)c1)c1ccncc12 [silmitasertib]	0.028	-0.03	-0.018	0.086	0.003	0.028	0.255	-0.012	0.023	-0.001
CN1CC[C@H](c2c(O)cc(O)c3c(=O)cc(-c4ccccc4Cl)oc23)[C@H](O)C1 [alvocidib]	-0.131	0.041	0.028	0.108	-0.038	0.047	0.016	0.14	-0.125	
O=C1NC(=O)C(c2cnc3ccccn23)=C1c1cn2c3c(cc(F)cc13)CN(C(=O)N1CCCCC1)CC2	-0.198	-0.157	-0.013	0.073	-0.003	0.012	0.045	0.003	-0.042	0.116
Cn1cc(-c2ccc3nnc(C(F)(F)c4ccc5ncccc5c4)n3n2)cn1	-0.024	-0.036	-0.009	-0.073	-0.03	-0.051	0.05	-0.246 (active)	0.041	-0.135
O=C(CCCCCCNC(=O)c1cnc(N(c2ccccc2)c2ccccc2Cl)nc1)NO [citarinostat]	0.192	0	-0.081	-0.053	0.046	0.085	-0.07	-0.033	0.033	
CNCc1ccc(-c2[nH]c3cc(F)cc4c3c2CCNC4=O)cc1 [rucaparib]	-0.271	-0.012	-0.241 (active)	0.113	0.021	-0.206	0.331	0.049	-0.008	
Cc1cc(Nc2cc(CN3CCOCC3)c3nc(C)c(Cc4ccc(Cl)cc4F)n3n2)n[nH]1 [gandotinib]	-0.269	0.066	-0.004	0.214	0.011	-0.014	0.305	0.051	0.025	
C/C(=N\NC(=O)c1cccc(S(=O)(=O)N2CCOCC2)c1)c1cc(Cl)ccc1O	0.019	-0.018	-0.075	-0.069	0.099	0.001	-0.174	-0.004	0.127	
C[C@@H](N)c1ccc(C(=O)Nc2ccnc3[nH]ccc23)cc1	-0.055	-0.021	0.031	0.154	-0.006	-0.012	0.016	0.045	-0.118	
Cn1cc(-c2ccc3c(c2)CCN3C(=O)Cc2cccc(C(F)(F)F)c2)c2c(N)ncnc21	-0.021	-0.02	0.067	-0.161	0.049	-0.023	0.07	0.053	-0.129	
CC[C@H](C)[C@H](NC(=O)[C@H]([C@@H](C)CC)N(C)C(C)=O)C(=O)N[C@H](C(=O)N[C@@H](CC(C)C)C(=O)[C@@]1(C)CO1)[C@@H](C)O [epoxomicin]	0.048	0.345 (active)	0.051	-0.045	0.134	0.103	-0.05	-0.033	0.026	-0.026
c1cn2cc(-c3ccc4cn[nH]c4c3)nc(Nc3ccc(N4CCOCC4)cc3)c2n1 [entospletinib]	0.036	0.128	0.019	0.011	0.034	-0.116	0.174	-0.043	0.015	
